# Hit rate of the full screen: of about 59,000 compounds, about 60 (0.1%) were called active. The rule behind the calls is not given here. What follows is part of a selection rich in actives, with near analogues and random picks from the rest.
# Assay: qHTS Assay for Spectroscopic Profiling in A488 Spectral Region
# Details: compound autofluorescence
# From the text: NIH Molecular Libraries Screening Centers Network [MLSCN]
# NIH Chemical Genomics Center [NCGC]
# Occasionally, the artifactual effect may originate from the compounds own spectral or other biophysical properties which generally tend to track its assay concentration. Pre-screening/profiling the library with respect to the compounds spectral properties should help one exclude false positives early on. While the most informative fluorescent profiling data set is obtained by performing a full excitation and emission scan of each well by using a monochromator-based plate reader, such an approach is practical only on a very limited scale as scanning each well requires long time. An alternative approach, applied here, is to perform plate reader scans using selected excitation and emission wavelength pairs to generate a multidimensional relational database that correlates compound concentration and the respective relative fluorescence intensity at a given wavelength set. A standard curve of Alexa 488 (A488) present on each plate as six-point concentration series, was used to compute a normalized fluorescence response, termed dye-equivalent concentration, for each compound at each concentration.
# NCGC Assay Protocol Summary:
# 100 mM Tris buffer, pH 8.0
# The wells in columns 1 through 4 of a Kalypsys polypropylene 1536-well compound plate were filled with standard solutions of fluorophore corresponding to the spectral region of interest. Solutions of A488 were placed in the following wells: Y1, Z1: 3 mM, Y2, Z2: 300 uM, Y3, Z3: 30 uM, Y4, Z4: zero (DMSO), AA1, AB1: 3 uM, AA2, AB2: 900 nM, AA3, AB3: 300 nM, AA4, AB4: zero (DMSO).
# Six uL of buffer were dispensed to 1536-well Greiner black plates. Compounds and dye standards (23 nL) were transferred via Kalypsys PinTool. The plates were incubated for 15 min at room temperature, and then read on ViewLux (Perkin-Elmer) High-throughput CCD imager using 480 nm and 540 nm excitation and emission filter set.
# Keywords: NIH Roadmap, MLSCN, MLI, MLSMR, qHTS, NCGC, A488, A-488, Fluorescent Profiling.
# [1] = max dye equivalency: Compound Type: qHTS ECL - SigmaAldrich, active compounds read high unless noted, outcome: dye equivalency, Compound Type: qHTS ECL - MLSMR unless noted
smiles,measurement,setting,value
CCCOP(=O)(c1ccc(N(C)C)cc1)C(O)c1cc(OC)c(OC)c(OC)c1 (stereo not drawn),outcome,[1],"inactive [dye equivalency, Compound Type: qHTS ECL - DPISMR]"
COc1ccccc1-c1nc(NCc2cccs2)c2ccccc2n1,outcome,[1],"inactive [dye equivalency, Compound Type: qHTS ECL - Pharmacopeia]"
CC(=O)N1CCC(C(=O)Nc2nc(-c3ccccc3)ns2)CC1,outcome,[1],"inactive [dye equivalency, Compound Type: qHTS ECL - DPISMR]"
N#Cc1cccc(-c2ccc3ncnc(NCc4cccs4)c3c2)c1,outcome,[1],"inactive [dye equivalency, Compound Type: qHTS ECL - Pharmacopeia]"
COc1ncc2nc(-c3ccc(Cl)cc3)c(=O)n(-c3ccccc3)c2n1,outcome,[1],"inactive [dye equivalency, Compound Type: qHTS ECL - Pharmacopeia]"
COc1ccc2c3c(c(=O)oc2c1OCC(=O)C(C)(C)C)CCCC3,outcome,[1],"inactive [dye equivalency, Compound Type: qHTS ECL - DPISMR]"
CCOc1ccccc1-n1c(SCC(=O)N2CCCC2)nnc1-c1ccoc1C,outcome,[1],inactive
CCOC(=O)N1CCC(NC(=O)CN2C(=O)COc3ccc(C(C)(C)C)cc32)CC1,outcome,[1],"inactive [dye equivalency, Compound Type: qHTS ECL - DPISMR]"
CC1(C)CC(=O)C=C(NCc2ccncc2)C1,outcome,[1],inactive
Oc1ccc2ccccc2c1C=NCc1c(O)ccc2ccccc12,outcome,[1],"inactive [dye equivalency, Compound Type: qHTS ECL - NCI]"
COc1cccc(NS(=O)(=O)c2ccc3[nH]cc(C(=O)NCCCOC(C)C)c(=O)c3c2)c1,outcome,[1],inactive
O=c1c2c(nc3n1CCCCC3)sc1c(O)cccc12,outcome,[1],inactive
O=C(CN1CCN(c2ccc(F)cc2)CC1)Nc1cccc(C(F)(F)F)c1,outcome,[1],"inactive [dye equivalency, Compound Type: qHTS ECL - DPISMR]"
CCc1c(C)nc(N)n2c(SCC(=O)N3CCN(c4ccccc4)CC3)nnc12,outcome,[1],inactive
O=C(Nc1cccc(F)c1)N1CCC2(CC1)CCN(S(=O)(=O)c1ccccc1)CC2,outcome,[1],"inactive [dye equivalency, Compound Type: qHTS ECL - Pharmacopeia]"
COc1ccc(-c2nnc(SCC(=O)c3ccco3)n2-c2ccccc2)cc1,outcome,[1],inactive
CCn1c(SCC(=O)NCC2CCCO2)nc2cc(S(=O)(=O)N3CCCCC3)ccc21 (stereo not drawn),outcome,[1],inactive
O=c1c(-c2cccs2)nc2cnc(Oc3ccccc3)nc2n1-c1ccccc1,outcome,[1],"inactive [dye equivalency, Compound Type: qHTS ECL - Pharmacopeia]"
COCCn1c(=O)c(-c2cccc(F)c2)nc2cncnc21,outcome,[1],"inactive [dye equivalency, Compound Type: qHTS ECL - Pharmacopeia]"
CCCn1c(SCC(N)=O)nnc1C(C)C,outcome,[1],inactive
C=CCNC(=O)CCCC(=O)NCC=C,outcome,[1],"inactive [dye equivalency, Compound Type: qHTS ECL - DPISMR]"
CN1CCN2c3ccccc3Cc3ccccc3[C@@H]2C1,outcome,"dye equivalency, Compound Type: qHTS ECL - Prestwick",inactive
same,outcome,"dye equivalency, Compound Type: qHTS ECL - SigmaAldrich",inactive
CSc1nc(O)c(Cc2ccccc2)c(=O)[nH]1,outcome,[1],inactive
O=C(Cn1c(-c2ccc(Cl)cc2)noc1=O)N1CCN(c2ccccc2F)CC1,outcome,[1],inactive
CCN(Cc1cc2cc(C)ccc2[nH]c1=O)S(=O)(=O)c1ccccc1,outcome,[1],inactive
CCCCOc1ccc(Cl)cc1CSc1nncn1N,outcome,[1],"inactive [dye equivalency, Compound Type: qHTS ECL - DPISMR]"
O=c1cc(-c2ccccc2)[nH]c2nc(Cl)ccc12,outcome,[1],"inactive [dye equivalency, Compound Type: qHTS ECL - SigmaAldrich]"
CN(C)C(=O)/N=N\C(=O)N(C)C,outcome,[1],"inactive [dye equivalency, Compound Type: qHTS ECL - SigmaAldrich]"
N#Cc1cccc(-c2nc3cnc(N4CCNCC4)nc3n(C3CC3)c2=O)c1,outcome,[1],"inactive [dye equivalency, Compound Type: qHTS ECL - Pharmacopeia]"
N#Cc1ccc(CN2CCCC3(CCN(C(=O)c4ccco4)CC3)C2)cc1,outcome,[1],"inactive [dye equivalency, Compound Type: qHTS ECL - Pharmacopeia]"
O=C(N1CCOCC1)N1CCOCC1,outcome,[1],inactive
ClC(Cl)(Cl)C(N1CCN(c2ccccc2)CC1)N1CCN(c2ccccc2)CC1,outcome,[1],"inactive [dye equivalency, Compound Type: qHTS ECL - NCI]"
Cc1ccc(S(=O)(=O)Nc2ccccc2CNc2c(C)n(C)n(-c3ccccc3)c2=O)cc1,outcome,[1],inactive
C=CCn1c(SCn2nnc3ccccc3c2=O)nnc1-c1ccc(Cl)cc1,outcome,[1],"inactive [dye equivalency, Compound Type: qHTS ECL - DPISMR]"
CC(C)NC(=O)N1CC[C@@]2(CCCN(C(=O)c3cccc(F)c3)C2)C1,max dye equivalency,[1],"33 nM [Compound Type: qHTS ECL - Pharmacopeia, active compounds read high] (active)"
CCON=C1C(C)(C)C(C)(C)C(C)(C)C1(C)C,outcome,[1],"inactive [dye equivalency, Compound Type: qHTS ECL - NCI]"
COCCn1c(=O)c(-c2cc(F)cc(F)c2)nc2cnc(N3CCNCC3)nc21,outcome,[1],"inactive [dye equivalency, Compound Type: qHTS ECL - Pharmacopeia]"
COc1ccccc1CNc1cc(-c2ccccc2CN(C)C)ncn1,outcome,[1],"inactive [dye equivalency, Compound Type: qHTS ECL - Pharmacopeia]"
Oc1c(Br)cc(CN(Cc2cc(Br)c(O)c(Br)c2)C2CCCCC2)cc1Br,outcome,[1],"inactive [dye equivalency, Compound Type: qHTS ECL - NCI]"
CC1(C)CC(=O)C2=C(C1)NCN(CCCN1CCOCC1)C2,outcome,[1],"inactive [dye equivalency, Compound Type: qHTS ECL - DPISMR]"
Cc1ccc(Oc2nc3ccccc3n3c(C)nnc23)cc1,outcome,[1],"inactive [dye equivalency, Compound Type: qHTS ECL - DPISMR]"
CN(C)c1ccc(-c2nc(NCCN3CCOCC3)c3ccccc3n2)cc1,outcome,[1],"inactive [dye equivalency, Compound Type: qHTS ECL - Pharmacopeia]"
Nc1ccc2c3c(cccc13)C(=O)NC2=O,max dye equivalency,[1],95 nM (active)
CCOC(=O)Nc1ccccc1N1C(=O)c2ccccc2C1=O,outcome,[1],inactive
CCc1nnc(NC(=O)CSc2nnc(COc3ccc(C#N)cc3)n2-c2ccccc2)s1,outcome,[1],inactive
CCOc1cc(S(=O)(=O)NC2CC(C)(C)NC(C)(C)C2)ccc1F,outcome,[1],"inactive [dye equivalency, Compound Type: qHTS ECL - DPISMR]"
Cc1nc2cnc(Oc3cccc(Cl)c3)nc2n(C2CC2)c1=O,outcome,[1],"inactive [dye equivalency, Compound Type: qHTS ECL - Pharmacopeia]"
CC(c1ccco1)N(C(=O)c1ccc(S(=O)(=O)N2CCCCC2)cc1)c1ccccn1 (stereo not drawn),outcome,[1],inactive
COc1ccc(OCC(=O)OCC(=O)Nc2ccc(S(=O)(=O)N3CCCCC3)cc2)cc1,outcome,[1],inactive
CCC(=O)Nc1cccc(NC(=O)CSc2nnc(-c3ccc(NS(C)(=O)=O)cc3)n2C)c1,outcome,[1],inactive
CC(=O)c1c(C)[nH]c(C(=O)NCCCN2CCCC2)c1C,outcome,[1],inactive
c1cncc(-c2nc(N3CCNCC3)c3ccccc3n2)c1,outcome,[1],"inactive [dye equivalency, Compound Type: qHTS ECL - Pharmacopeia]"
COc1ccc(OCC(=O)OCCN(C)C)cc1,outcome,[1],inactive
COc1ccccc1CNc1ncncc1-c1cccnc1,outcome,[1],"inactive [dye equivalency, Compound Type: qHTS ECL - Pharmacopeia]"
CC1CN(C2CCN(C(=O)COc3ccccc3)CC2)CC(C)O1 (stereo not drawn),outcome,[1],inactive
CCOc1ccc(NC(=O)Nc2ccc(N(C)C(C)=O)cc2)cc1,outcome,[1],"inactive [dye equivalency, Compound Type: qHTS ECL - DPISMR]"
CCCc1cc(=O)[nH]c(SCc2ccc(C#N)cc2)n1,outcome,[1],"inactive [dye equivalency, Compound Type: qHTS ECL - DPISMR]"
CN(C)c1cc2c(Nc3ccc4c(cnn4Cc4ccccc4)c3)ncnc2cn1,outcome,[1],"inactive [dye equivalency, Compound Type: qHTS ECL - SigmaAldrich]"
CNC(=O)n1ccc(C(=O)N2CCCCC2)n1,outcome,[1],"inactive [dye equivalency, Compound Type: qHTS ECL - DPISMR]"
CCCOc1ccccc1C(=O)NCCCC(=O)O,outcome,[1],inactive
Oc1c(C(c2ccccn2)N2CCOCC2)ccc2cccnc12 (stereo not drawn),outcome,[1],inactive
CC(C)NC(=O)N1CCC2(CC1)CCN(C(=O)c1cccn1C)CC2,outcome,[1],"inactive [dye equivalency, Compound Type: qHTS ECL - Pharmacopeia]"
CN(C)c1ncc2nc(-c3ccc(F)cc3)c(=O)n(Cc3ccc(F)cc3)c2n1,outcome,[1],"inactive [dye equivalency, Compound Type: qHTS ECL - Pharmacopeia]"
CC1(c2ccccc2Cl)NC(=O)N(CC(=O)NC(=O)NCc2ccco2)C1=O (stereo not drawn),outcome,[1],inactive
Cn1c(CC(=O)Nc2ccccc2)nnc1SCC(=O)c1ccccc1,outcome,[1],"inactive [dye equivalency, Compound Type: qHTS ECL - DPISMR]"
Clc1ccccc1-c1cc(NCCN2CCOCC2)ncn1,outcome,[1],"inactive [dye equivalency, Compound Type: qHTS ECL - Pharmacopeia]"
CC(C)NC(=O)N1CC[C@@]2(CCCN(C(=O)c3ccco3)C2)C1,outcome,[1],"inactive [dye equivalency, Compound Type: qHTS ECL - Pharmacopeia]"

# Reference: PubChem BioAssay AID591 (National Center for Advancing Translational Sciences (NCATS), 2007)
